Laboratory results taken from the OligoGym collection.

Each sequence was assayed against NAA35 (assay: pooled miR-30 sensor sort-seq; sequence = guide strand). Settings: shRNA.
Note: reference of the scale not given here.

Sequence | sensor-assay potency score (higher = more potent)
TAGTTCACCATTTCTTCCCTTT | 0.00785
TTATTATATAGGTAGCACTTGG | -0.806
TTAATTCTCGACAAGCTTCTTC | 0.731
TATGTAATAGTACTCGTGCATA | -1.06
TACTGCTAAACATTGTTGGTGT | 0.709
TTATTTTTGCATATCGAGGGAA | 0.0226
TTATTCTATCTATTAATCTTGC | -0.493
ATATATGTAATAGTACTCGTGC | 0.454
TTATATAGGTAGCACTTGGGGG | -1.1
TAATTATTTTTGCATATCGAGG | -1.65
TATATAGGTAGCACTTGGGGGA | -0.0355
TCTATTAACCTCATGGTCCGGG | 0.321

These sequences were tested against NAALADL1 in the same assay as above. Settings: shRNA.

Sequence | sensor-assay potency score (higher = more potent)
TCTCACTGTAGTCACTGACTTT | -1.01
TCTGTGTACACCAGCACCCCAG | -1.23
TTGATGTCGGCAGGGTCTGTGT | -1.45
TACAGAGCAGGTCTCTTGCATC | -0.894
TTGAGGGGCAGGAAGAAGCTGT | -0.568
TAGACGCTCACATTCACCTGGC | 0.571
TTCCCATACAGCACGTAGCGAT | -0.768
TTACAGAGCAGGTCTCTTGCAT | -0.148
TTCTGCAGTGTTGATATGCGTT | -0.417
TTGTCGTAGATGCTCAGGTCGC | -1.1
